# Experimental data: PubChem BioAssay (EPA / NIEHS)
# Active and inactive are the calls of the source. The calls were made as follows: active = hit-call score of the fitted dose curve at least 0.9, where 1 is the maximum; inactive = score below 0.9.
# How the values were obtained:
# Settings in all cases: mRNA level, 48 h; actives raise or lower the signal
# CYP2C8 (gene 1558) = test: LTEA_HepaRG_CYP2C8: Life Technologies and Expression Analysis (LTEA) Assay for CYP2C8 using HepaRG (AID 2283483)
# In short: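 HepaRG (human liver line), 48 h chemical exposure, 8-pt half-log series from 100 uM, 0.5% DMSO vehicle. Readout: CYP2C8 transcript by qRT-PCR, housekeeping-normalized. Bidirectional fit vs DMSO baseline.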
# CYP2C9 (gene 1559) = test: LTEA_HepaRG_CYP2C9: Life Technologies and Expression Analysis (LTEA) Assay for CYP2C9 using HepaRG (AID 2283484)
# In short: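 HepaRG, 48 h dosing, 8-pt half-log series, top 100 uM, 0.5% DMSO vehicle. Read-out: CYP2C9 transcript by TaqMan qRT-PCR, housekeeping-normalized (ACTB/GAPDH/POLR2A). Gain or loss fitted vs DMSO baseline.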
# CYP4A11 (gene 1579) = test: LTEA_HepaRG_CYP4A11: Life Technologies and Expression Analysis (LTEA) Assay for CYP4A11 using HepaRG (AID 2283486)
# In short: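 Readout is CYP4A11 mRNA induction or suppression (qRT-PCR, ACTB/GAPDH/POLR2A normalization) in human HepaRG cells after 48 h chemical treatment, concentrations to 100 uM in 0.5% DMSO, fitted bidirectionally against vehicle.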
# [1] = read-out: DNA damage-inducible transcript 3 (DDIT3), DDIT3 (gene 1649); test: LTEA_HepaRG_DDIT3: Life Technologies and Expression Analysis (LTEA) Assay for DNA damage-inducible transcript 3 (DDIT3) using HepaRG (AID 2283488)
# In short: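 Eight-point concentration-response (100 uM highest, half-log dilutions) in HepaRG, 48 h, duplicate wells. Endpoint: qRT-PCR mRNA, normalized (ACTB, GAPDH, POLR2A), bidirectional fitting with DMSO as baseline.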
# [2] = read-out: Early growth response protein 1 (EGR1) transcription factor, EGR1 (gene 1958); test: LTEA_HepaRG_EGR1: Life Technologies and Expression Analysis (LTEA) Assay for Early growth response protein 1 (EGR1) transcription factor using HepaRG (AID 2283490)
# In short: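 HepaRG, 48 h exposure, 8-pt half-log series from 100 uM, 0.5% DMSO vehicle; EGR1 transcript by TaqMan qRT-PCR (Fluidigm array), housekeeping-normalized; bidirectional fit relative to DMSO baseline.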
# [3] = read-out: Ezrin (EZR), EZR (gene 7430); test: LTEA_HepaRG_EZR: Life Technologies and Expression Analysis (LTEA) Assay for Ezrin (EZR) using HepaRG (AID 2283491)
# In short: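 EZR transcript levels came from Fluidigm qRT-PCR and were normalized to three housekeeping genes after 48 h chemical exposure of HepaRG cells. Dosing used an 8-point half-log series with a 100 uM top concentration in 0.5% DMSO, tested in duplicate; both directions were fitted versus vehicle.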
# [4] = read-out: Cytochrome P450 3A7 (Homo sapiens) (UniProt P24462); test: LTEA_HepaRG_CYP3A7: Life Technologies and Expression Analysis (LTEA) Assay for CYP3A7 using HepaRG (AID 2283492)
# In short: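 Cells were thawed, plated, cultured 48 h, then treated for a further 48 h with chemicals (eight-point half-log series from 100 uM, 0.5% DMSO). RNA was isolated and CYP3A7 expression quantified by qRT-PCR normalised to ACTB, GAPDH and POLR2A.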
# CYP3A5 (gene 1577) = test: LTEA_HepaRG_CYP3A5: Life Technologies and Expression Analysis (LTEA) Assay for CYP3A5 using HepaRG (AID 2283493)
# In short: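 Readout was CYP3A5 mRNA by qRT-PCR. HepaRG cultures were exposed for 48 h in serum-free induction medium to chemicals at up to 100 uM, and responses were fitted in both directions relative to DMSO vehicle.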
# [5] = read-out: Fatty Acid-Binding Protein 1 (FABP1), FABP1 (gene 2168); test: LTEA_HepaRG_FABP1: Life Technologies and Expression Analysis (LTEA) Assay for Fatty Acid-Binding Protein 1 (FABP1) using HepaRG (AID 2283494)
# In short: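 qRT-PCR readout of FABP1 transcript (normalized to three housekeeping genes) after 48 h chemical exposure of HepaRG cells; eight concentrations, half-log steps, max 100 uM, 0.5% DMSO vehicle; gain or loss fitted relative to DMSO baseline.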
# [6] = read-out: Cytochrome P450 4A22 (Homo sapiens) (UniProt Q5TCH4); test: LTEA_HepaRG_CYP4A22: Life Technologies and Expression Analysis (LTEA) Assay for Cytochrome P450 4A22 (CYP4A22) using HepaRG (AID 2283495)
# In short: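 Cryopreserved HepaRG cells, plated and cultured 48 h, then switched to serum-free induction medium and treated 48 h (duplicates, up to 100 uM, half-log steps, 0.5% DMSO). Expression change of CYP4A22 was fitted bidirectionally against vehicle.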
# [7] = read-out: Cytochrome P450 7A1 (Homo sapiens) (UniProt P22680); test: LTEA_HepaRG_CYP7A1: Life Technologies and Expression Analysis (LTEA) Assay for Cytochrome P450 7A1 (CYP7A1) using HepaRG (AID 2283496)
# In short: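 Using 0.5% DMSO as vehicle and baseline, chemicals were tested in duplicate over an 8-point range from 100 uM on HepaRG cells for 48 h; qRT-PCR signals were normalised to ACTB, GAPDH and POLR2A.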
# [8] = read-out: Glutathione S-Transferase (GSTA2), GSTA2 (gene 2939); test: LTEA_HepaRG_GSTA2: Life Technologies and Expression Analysis (LTEA) Assay for Glutathione S-Transferase (GSTA2) using HepaRG (AID 2283497)
# In short: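 qRT-PCR readout of GSTA2 transcript, normalized to three housekeeping genes, fitted bidirectionally against 0.5% DMSO baseline. Differentiated HepaRG cells received compound for 48 h at 8 concentrations (top 100 uM, half-log steps).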
# [9] = read-out: Glutamate-cysteine ligase catalytic (GCLC), GCLC (gene 2729); test: LTEA_HepaRG_GCLC: Life Technologies and Expression Analysis (LTEA) Assay for Glutamate-cysteine ligase catalytic (GCLC) using HepaRG (AID 2283498)
# In short: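 HepaRG, 48 h exposure, 8-pt half-log series from 100 uM, 0.5% DMSO vehicle; TaqMan qRT-PCR for GCLC mRNA, housekeeping-normalized; bidirectional curve fit vs DMSO baseline.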
# [10] = read-out: growth arrest and DNA damage 45 (GADD45G), GADD45G (gene 10912); test: LTEA_HepaRG_GADD45G: Life Technologies and Expression Analysis (LTEA) Assay for growth arrest and DNA damage 45 (GADD45G) using HepaRG (AID 2283499)
# In short: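 Human hepatic HepaRG line treated 48 h with chemicals (eight concentrations, half-log steps from 100 uM); transcript induction or repression of GADD45G scored by qRT-PCR versus DMSO vehicle.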
# [11] = read-out: Glutamate-cysteine ligase regulatory (GCLM), GCLM (gene 2730); test: LTEA_HepaRG_GCLM: Life Technologies and Expression Analysis (LTEA) Assay for Glutamate-cysteine ligase regulatory (GCLM) using HepaRG (AID 2283500)
# In short: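 In this multiplexed HepaRG gene-expression assay, GCLM mRNA change after 48 h treatment (8 concentrations, max 100 uM) was scored against DMSO by bidirectional curve fitting.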
# [12] = read-out: Glutathione S-transferase M3 (GSTM3), GSTM3 (gene 2947); test: LTEA_HepaRG_GSTM3: Life Technologies and Expression Analysis (LTEA) Assay for Glutathione S-transferase M3 (GSTM3) using HepaRG (AID 2283501)
# In short: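 Changes in GSTM3 expression, an oxidative-stress marker, were scored by bidirectional curve fitting against 0.5% DMSO vehicle. Human HepaRG cultures received chemicals for 48 h in duplicate, highest concentration 100 uM with half-log dilutions.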
# [13] = read-out: Heat shock 70 kDa protein 1 (HSPA1A), gene 3303; test: LTEA_HepaRG_HSPA1A: Life Technologies and Expression Analysis (LTEA) Assay for Heat shock 70 kDa protein 1 (HSPA1A) using HepaRG (AID 2283502)
# In short: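 An oxidative-stress marker readout: HepaRG cells treated 48 h in duplicate with an eight-point series (highest 100 uM) had HSPA1A mRNA quantified by TaqMan qRT-PCR. Activity was fitted in both directions using 0.5% DMSO as baseline.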
# Chain of Cytochrome P450 3A7 (Homo sapiens) (P24462 whole entry, looked up): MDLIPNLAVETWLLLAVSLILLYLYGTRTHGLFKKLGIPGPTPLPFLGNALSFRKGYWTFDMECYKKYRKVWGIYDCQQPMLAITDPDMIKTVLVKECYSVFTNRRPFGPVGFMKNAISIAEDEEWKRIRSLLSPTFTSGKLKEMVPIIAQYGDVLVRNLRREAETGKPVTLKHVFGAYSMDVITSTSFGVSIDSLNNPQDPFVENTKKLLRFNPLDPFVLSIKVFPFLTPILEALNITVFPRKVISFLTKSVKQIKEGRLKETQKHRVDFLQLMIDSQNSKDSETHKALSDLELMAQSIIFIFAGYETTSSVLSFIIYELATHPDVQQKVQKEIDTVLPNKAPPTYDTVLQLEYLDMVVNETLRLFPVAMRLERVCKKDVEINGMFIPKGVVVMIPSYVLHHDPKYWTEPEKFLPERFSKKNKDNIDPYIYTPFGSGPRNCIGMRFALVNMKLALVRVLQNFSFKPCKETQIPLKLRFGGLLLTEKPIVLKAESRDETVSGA
compound,measurement,setting,value
Fc1ccc(Oc2ccnc3cc(Cl)cc(Cl)c23)cc1,AC50,CYP2C8 (gene 1558),86.6 µM (active)
same,AC50,CYP2C9 (gene 1559),86.8 µM (active)
same,AC50,CYP4A11 (gene 1579),70.1 µM (active)
same,AC50,[1],65.1 µM (active)
same,outcome,[2],inactive
same,outcome,[3],inactive
same,AC50,[4],79.4 µM (active)
same,outcome,CYP3A5 (gene 1577),inactive
same,AC50,[5],87 µM (active)
same,AC50,[6],82.6 µM (active)
same,AC50,[7],90.5 µM (active)
same,AC50,[8],83.6 µM (active)
same,outcome,[9],inactive
same,outcome,[10],inactive
same,outcome,[11],inactive
same,outcome,[12],inactive
same,outcome,[13],inactive
N#Cc1nn(-c2c(Cl)cc(C(F)(F)F)cc2Cl)c(N)c1S(=O)C(F)(F)F (stereo unspecified),AC50,CYP2C8 (gene 1558),33 µM (active)
same,AC50,CYP2C9 (gene 1559),34.9 µM (active)
same,AC50,CYP4A11 (gene 1579),24.6 µM (active)
same,AC50,[1],30.2 µM (active)
same,AC50,[2],13.2 µM (active)
same,AC50,[3],29.3 µM (active)
same,outcome,CYP3A5 (gene 1577),inactive
same,AC50,[5],24.1 µM (active)
same,AC50,[6],26.2 µM (active)
same,AC50,[7],35 µM (active)
same,AC50,[8],32 µM (active)
same,outcome,[9],inactive
same,AC50,[10],31.5 µM (active)
same,AC50,[11],29.1 µM (active)
same,AC50,[12],80.8 µM (active)
same,AC50,[13],11.9 µM (active)
CCOC(=O)C(Cl)Cc1cc(-n2nc(C)n(C(F)F)c2=O)c(F)cc1Cl (stereo unspecified),AC50,CYP2C8 (gene 1558),23.3 µM (active)
same,AC50,CYP2C9 (gene 1559),25.5 µM (active)
same,outcome,CYP4A11 (gene 1579),inactive
same,outcome,[1],inactive
same,outcome,[2],inactive
same,outcome,[3],inactive
same,AC50,[4],34.3 µM (active)
same,outcome,CYP3A5 (gene 1577),inactive
same,outcome,[5],inactive
same,outcome,[6],inactive
same,outcome,[7],inactive
same,outcome,[8],inactive
same,outcome,[9],inactive
same,outcome,[10],inactive
same,outcome,[11],inactive
same,outcome,[12],inactive
same,outcome,[13],inactive
CCCCNC(=O)OCC#CI,AC50,CYP2C8 (gene 1558),50 µM (active)
same,AC50,CYP2C9 (gene 1559),21.5 µM (active)
same,outcome,CYP4A11 (gene 1579),inactive
same,outcome,[1],inactive
same,outcome,[2],inactive
same,outcome,[3],inactive
same,AC50,[4],50 µM (active)
same,outcome,CYP3A5 (gene 1577),inactive
same,AC50,[5],50 µM (active)
same,outcome,[6],inactive
same,AC50,[7],50 µM (active)
same,AC50,[8],9.92 µM (active)
same,AC50,[9],0.00766 µM (active)
same,outcome,[10],inactive
same,outcome,[11],inactive
same,outcome,[12],inactive
same,AC50,[13],50 µM (active)
O=C(Nc1ccccc1)Nc1ccnc(Cl)c1,outcome,CYP2C8 (gene 1558),inactive
same,AC50,CYP2C9 (gene 1559),75.6 µM (active)
same,AC50,CYP4A11 (gene 1579),36.6 µM (active)
same,outcome,[1],inactive
same,AC50,[2],84.6 µM (active)
same,AC50,[3],79.5 µM (active)
same,outcome,[4],inactive
same,AC50,CYP3A5 (gene 1577),49.1 µM (active)
same,AC50,[5],71.3 µM (active)
same,AC50,[6],28.4 µM (active)
same,AC50,[7],81.3 µM (active)
same,AC50,[8],24.9 µM (active)
same,AC50,[9],83 µM (active)
same,outcome,[10],inactive
same,AC50,[11],84.8 µM (active)
same,AC50,[12],80.4 µM (active)
same,AC50,[13],84.2 µM (active)
OC(c1ccc(Cl)cc1)(c1cncnc1)c1ccccc1Cl (stereo unspecified),AC50,CYP2C8 (gene 1558),83.6 µM (active)
same,AC50,CYP2C9 (gene 1559),83.7 µM (active)
same,AC50,CYP4A11 (gene 1579),70.4 µM (active)
same,AC50,[1],71.8 µM (active)
same,outcome,[2],inactive
same,outcome,[3],inactive
same,AC50,[4],11.9 µM (active)
same,outcome,CYP3A5 (gene 1577),inactive
same,AC50,[5],80.4 µM (active)
same,AC50,[6],72.9 µM (active)
same,AC50,[7],77 µM (active)
same,AC50,[8],74.8 µM (active)
same,AC50,[9],50 µM (active)
same,AC50,[10],68.7 µM (active)
same,AC50,[11],57.8 µM (active)
same,outcome,[12],inactive
same,outcome,[13],inactive
